Only some compounds are listed: those with a hit (about 6.5% of all), similar ones and a draw of the others.
Giardia kill: Giardia lamblia killing; AID 540267; Giardia lamblia trophozoite viability; actives 0.15% (n = 340,000); activity change, % at 7.66 µM, hits read low; in the data active = activity change below about -80%; inconclusive = between about -30% and that limit;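 note: parasites exposed to compound for two days anaerobically before the ATP read; % is set by controls: 0 for no effect and ±100 for the full control effect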
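Trophozoites 100 cells/well + cpd; 48 hrs, 37 deg C, anaerobic. ATPLite 1-Step added, 15-30 min RT, luminescence read (ATP-based viability).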
TGFb SMAD3 inh: blocks TGF-b signaling; HepG2 CAGA-GFP TGF-b/SMAD3 reporter, GFP fluorescence, 18 h; TGF-beta stimulated, 500 pg/mL final; Potency, µM (series often up to 46.1 µM), for the others: top-dose activity, negative = inhibition, actives largely listed as inhibitors; actives 1.2% (n = 410,000); AID 588855; note: potency is the fitted concentration of half-maximal effect; % is set by controls: 0 for no effect and ±100 for the full control effect; nearly all actives have a fitted effect of over 65% in size
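Cell-based qHTS in HEPG2 carrying a CAGA-GFP Smad reporter; compounds added before 500 pg/mL final TGF-beta, 18 h incubation at 37 degrees C, GFP fluorescence quantified per cell by imaging cytometry.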
HepG2 viability: HepG2 cytotoxicity, counter-screen for TGF-b inhibitors; HepG2 CAGA-GFP viability, ATP luminescence, 18 h; Potency, µM (series often up to 46.1 µM), without a hit: at the top dose activity change, negative = cytotoxicity, most hits filed as cytotoxic; actives 0.76% (n = 410,000); note: potency is the fitted concentration of half-maximal effect
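CellTiter-Glo luminescence gave cytotoxicity after 18 hours at 37 degrees C. The cells were HepG2 CAGA-GFP in 1% FBS DMEM, stimulated with 500 pg/mL TGF-beta after compound addition. %Activity was normalised to no-cell wells (complete cell-killing) and DMSO (no toxicity), and curves were fitted and classified.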
HT1080NT lethal: kills 2HG-producing HT-1080-NT fibrosarcoma cells; HT-1080-NT fibrosarcoma viability, CellTiter-Glo ATP luminescence, 48 h; Potency, µM (highest dose often 46.1 µM), for inactives: top-dose activity, negative = less viability, most hits filed as cytotoxic; actives 1.6% (n = 360,000); AID 686970;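 note: NT is the 2HG producing partner of a matched IDH1 knockdown line; potency is the fitted concentration of half-maximal effect; 0% = DMSO-treated cells and -100% = media-only wells without cells; nearly all actives have a fitted effect of over 55% in size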
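A 48-hour cytotoxicity screen used HT-1080-NT cells plated 2 hours before compound delivery. ATP-based CellTiter-Glo luminescence measured viability, normalized to DMSO and no-cell controls.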
IL1B secr inh: blocks inflammasome-driven IL-1 beta release; activity change, % at 57.5 µM; THP-1 LPS/ATP IL-1B secretion, AlphaLISA, 16 h; stronger effect = lower value; actives 4.7% (n = 360,000); in the data active = activity change below about -50%; inconclusive = mostly about -30% to -49%; note: % is set by controls: 0 for no effect and ±100 for the full control effect
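Secreted IL-1B measured by AlphaLISA bead assay after 16 h compound exposure of THP-1 cells; compounds (final up to 57.5 uM) added 1 h before LPS (250 ng/mL) and ATP (1.25 mM) stimulation; lower signal means less secretion.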
HT1080 IDH1KD tx: toxicity to HT-1080 IDH1 knockdown cells (counter line); AID 686971; Potency, µM (doses to about 46.1 µM), for the others: at the highest dose activity, negative = toxicity, usual class: cytotoxic; actives 2% (n = 360,000); HT-1080 IDH1 knockdown viability, ATP luminescence, 48 h;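 note: potency is the fitted concentration of half-maximal effect; 0% = DMSO wells and -100% = cell-free medium wells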
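Luminescent ATP read-out (CellTiter-Glo, 10 min at room temperature) after 48 h compound exposure at 37 °C gave viability of IDH1-knockdown HT-1080 cells. Activity was normalised to DMSO and cell-free wells, then fitted as concentration-response curves.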
The depositor's hits bear a star; ? = inconclusive; / = not tested or not shown. Unless noted, calls come from the whole dose curve; as a rule, active = well fitted curve in the direction sought with a large enough effect; inconclusive = small, poorly fitted or top-dose-only effect, or another doubt; inactive = no such curve, though single readings can be large; an effect the other way counts as inactive or inconclusive.

SMILES	Giardia kill	TGFb SMAD3 inh	HepG2 viability	HT1080NT lethal	IL1B secr inh	HT1080 IDH1KD tx
CCc1ccccc1NS(=O)(=O)c1ccc2oc(=O)c3ncn(C)c3c2c1	/	-21.1%	-20.7%	/	/	/
CCOC(=O)c1c(C)n(C)c2ccc(OCC(O)Cn3nc(C)cc3C)cc12 (stereo unspecified)	-11.6	0.0%	-46.2%	-2.1%	-20.7	-13.3%
CCCCn1c(-c2nn(C)cc2Cl)n[nH]c1=S	-1.7	-3.7%	15.8%	-9.0%	23.2	-4.2%
CC(C)(C)OC(=O)N1CCC(NC(=O)c2[nH]cnc2C(=O)Nc2cccc(Cl)c2)CC1	25.4	?	6.7%	13.2%	-58.2*	9.6%
COc1ccccc1NS(=O)(=O)c1cccc(C(=O)NCc2ccco2)c1	-16.5	-7.8%	4.1%	-4.6%	-13.4	-11.2%
CC(C)N(Cc1nc(-c2ccc(Cl)cc2)no1)C(=O)C(c1ccccc1)c1ccccc1	-7.8	0.0%	-15.5%	-18.0%	-11.4	-23.6%
C/C=C1\COC(C(=O)NCCN2CCOCC2)(C(F)(F)F)C=C1C=C1CCCCC1 (stereo unspecified)	-22.4	?	-16.1%	/	/	/
Cc1ccccc1N(C(=O)CNC(=O)c1ccco1)C(C(=O)NC1CCCCC1)c1ccncc1 (stereo unspecified)	-0.3	-14.5%	-35.9%	6.1%	-21.4	4.5%
CC(OC(=O)CCCN=C1NS(=O)(=O)c2ccccc21)C(=O)Nc1ccccc1[N+](=O)[O-] (stereo unspecified)	0.4	-23.3%	-23.4%	-2.4%	9.7	-2.4%
COc1ccc(/C=N\NC(=O)C2COc3ccccc3O2)cc1O (stereo unspecified)	-3.4	-13.7%	-35.6%	14.6µM*	13.1	11.6µM*
CCc1ccccc1OCC(=O)Nc1cc(S(=O)(=O)N2CCOCC2)ccc1N1CCCCC1	5.8	-0.7%	7.8%	?	-26.0	-19.4%
CC(C)C(=O)N1CCN(c2ccc([N+](=O)[O-])c(NC(C)c3ccccc3)c2)CC1 (stereo unspecified)	-3.5	?	-14.9%	?	-63.8*	-22.2%
Cc1[nH]nc(-c2ccc(O)cc2O)c1-c1ccc(Cl)cc1	1.8	?	-45.3%	1.1%	?	-29.4%
CCS(=O)(=O)c1ccc(C(=O)Nc2ccccc2)c(Cl)c1Cl	11.4	0.0%	-2.0%	-1.6%	-23.5	-11.2%
CCCOc1ccc(C2C(=O)N(C3CCC(C)CC3)CC(=O)N2CCC2=CCCCC2)cc1OC (stereo unspecified)	/	-4.6%	-4.4%	/	/	/
CCCn1c(/C=N/Nc2nc3ccccc3[nH]2)nc2ccccc21	7.9	?	-19.5%	?	-52.0*	?
CCO[C@H]1OC(C(=O)NCc2nc3ccccc3[nH]2)=C[C@@H](c2csc3ccccc23)[C@@H]1CCCO	2.6	-11.2%	1.9%	?	-13.3	?
COC(=O)C(CC(=O)c1ccc(Br)cc1)n1ccnc1 (stereo unspecified)	/	4.47µM*	7.94µM*	/	/	/
CC(C)C1Cc2c(C#N)c(N)n(C)c(=S)c2CO1 (stereo unspecified)	7.4	0.0%	5.2%	-3.5%	20.9	0.6%
CSc1cccc(NC(=O)/C=C/c2ccc(Cl)cc2)c1	-6.3	?	-28.7%	?	-72.3*	?
CCCn1nc(NS(=O)(=O)c2cccc3nonc23)c2cc3cc(C)ccc3nc21	?	-2.2%	-4.7%	-9.2%	-87.3*	-0.9%
Cc1ccc(Cl)c(OCCCN(C)Cc2ccccc2)c1	5.9	-28.3%	-37.1%	?	-77.2*	-21.6%
O=C(Cc1cc(=O)[nH][nH]1)N/N=C/c1c(F)cccc1Cl	-8.8	-3.3%	-0.4%	0.1%	-10.3	-1.9%
O=C(Nc1nnc(-c2ccc(F)cc2)o1)C1CCCN1S(=O)(=O)c1cccs1 (stereo unspecified)	-7.4	4.9%	-4.2%	7.8%	-76.3*	4.5%
Cc1ccc(NC(=O)N2CCCN(Cc3ccc(F)cc3)C2)cc1C	-9.2	-6.6%	-89.7%	14.6µM*	-19.1	16.4µM*

High-throughput results: PubChem BioAssay, National Center for Advancing Translational Sciences (NCATS)
